Values joined by “and” are separate entries in the source; they are usually repeats but may differ in a detail not shown here. Identical values can stand only once. Active and inactive are the calls of the source. Cut-off read from the data, not from the text of the source, unless noted: active = inhibition above about 80%; inactive = the rest.
Assays:
[1] = compounds altering HSF1 focus formation in cells – imaging, Selleck Cancer Library (AID 1347162; in the data active = plate-normalised HSF1 focus index below about 0.46); details: human cells, HSF1 nuclear foci imaging, at 10 µM; SSMD: measured here: HSF1 foci SSMD mean; cell count: measured here: cell number; plate-normalised HSF1 focus index: stronger effect = lower value
[2] = system: Hepatitis C virus NS3 helicase; experiment: blockers of NS3h binding to ssDNA – biochemical, fluorescence polarization, LOPAC1280 library, primary screen (AID 687035; in the data active = inhibition above about 37%); details: Purified HCV NS3 helicase, Cy5-dT15 ssDNA binding fluorescence polarization; stronger effect = higher value; concentration not given here
[3] = compounds altering Cy5-DNA-NS3h complex signal – biochemical, LOPAC1280, artefact control for HCV NS3 helicase inhibitor project (AID 687037; call rule not given here); details: Cy5-DNA-NS3h complex fluorescence interference counterscreen
[4] = blockers of cellular phospholipid synthesis – cell-based, LOPAC library, screen 4, primary screen (AID 1347384; call rule not given here); details: animal cells, phospholipid biosynthesis inhibition screen; at 10 µM
[5] = galactose survival enhancers in mitochondrial complex I cybrids – cell-based, galactose medium, ATP luminescence, primary screen (AID 1645843;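 active = z-score of at least 1.8 in each of two replicates, scored against plate mean and spread of sample wells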;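 note: positive z means more ATP and so rescue of galactose-driven cybrid death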); details: complex I mutant cybrid cells, 72 h, stronger effect = higher value
[6] = P. berghei load reduction in hepatocytes – cell-based, HepG2, luciferase luminescence, HepG2 viability, primary screen (AID 624349; in the data active = parasite load remaining mostly below about 12%, no sharp cut-off; inactive = mostly above about 10%;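 note: 100% = mean of DMSO negative control wells on the same plate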); details: P. berghei liver stage in HepG2, luciferase luminescence, concentration not given here; parasite load remaining: stronger effect = lower value; viability: measured here: HepG2 viability without parasites
[7] = growth inhibition, single agents and combos, LFS_MB_1R, cell-based, cisplatin or BGB combos, synergistic combos for chromothripsis tumors (AID 1671452); details: LFS_MB_1R medulloblastoma cells, stronger effect = higher value;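 note: cells exposed for 96 hours before readout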
[8] = growth inhibition, single agents and combos, CRL2098, cell-based, BGB or cisplatin IC20 combos, synergistic combos for chromothripsis tumors (AID 1671454); details: CRL2098 osteosarcoma cells, drug combinations, stronger effect = higher value;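 note: cells exposed for 96 h before readout; 0% = vehicle DMSO and 100% = killing by high DMSO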
[9] = growth inhibition, single agents and combos, HD-MB03, cell-based, BGB or cisplatin IC20 combos, synergistic combos for chromothripsis tumors (AID 1671455; in the data active = inhibition above about 83%;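 note: 0% = vehicle DMSO and 100% = high DMSO as cytotoxic control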); details: HD-MB03 medulloblastoma cells, stronger effect = higher value
[10] = growth inhibition, single agents and combos, UWB1.289, cell-based, BGB or cisplatin combos, synergistic combos for chromothripsis tumors (AID 1671456); details: UWB1.289 ovarian carcinoma cells, stronger effect = higher value;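 note: cells exposed to compound for four days; 0% = vehicle DMSO and 100% = killing by high DMSO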
[11] = growth inhibition, single agents and combos, LFS_MB_2R, cell-based, cisplatin combos, synergistic combos for chromothripsis tumors (AID 1671457); details: LFS_MB_2R medulloblastoma cells, stronger effect = higher value;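 note: cells exposed to compound for four days before readout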
[12] = UWB1.289_BRCA1 ovarian cancer growth, cell-based, BGB or cisplatin combinations (AID 1671459); details: UWB1.289 BRCA1 ovarian carcinoma, drug combinations, stronger effect = higher value
[13] = drug combination toxicity in non-malignant astrocytes – cell-based, BGB or cisplatin IC20 combos, cytotoxicity control for chromothriptic childhood tumor combination screen (AID 1671460); details: Human astrocytes, viability inhibition, drug combinations, at 0.5 µM, stronger effect = higher value;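 note: cells exposed to compounds for 96 hours before viability readout; 0% = vehicle and 100% = killing control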
[14] = target: NAD(+) hydrolase SARM1 (Homo sapiens) (UniProt Q6SZW1); experiment: blocking NAD cleavage by SARM1 SAM-TIR – cell lysate, NAD-Glo luminescence (AID 1508614;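 active = compound whose remaining NAD level is above about 45 nM, limit read from the data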;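 note: higher remaining NAD means stronger inhibition of SARM1 NADase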); details: SAM-TIR HEK293T lysate NADase, at 1 µM, stronger effect = higher value
Sequence of NAD(+) hydrolase SARM1 (Homo sapiens) (Q6SZW1 whole entry, looked up): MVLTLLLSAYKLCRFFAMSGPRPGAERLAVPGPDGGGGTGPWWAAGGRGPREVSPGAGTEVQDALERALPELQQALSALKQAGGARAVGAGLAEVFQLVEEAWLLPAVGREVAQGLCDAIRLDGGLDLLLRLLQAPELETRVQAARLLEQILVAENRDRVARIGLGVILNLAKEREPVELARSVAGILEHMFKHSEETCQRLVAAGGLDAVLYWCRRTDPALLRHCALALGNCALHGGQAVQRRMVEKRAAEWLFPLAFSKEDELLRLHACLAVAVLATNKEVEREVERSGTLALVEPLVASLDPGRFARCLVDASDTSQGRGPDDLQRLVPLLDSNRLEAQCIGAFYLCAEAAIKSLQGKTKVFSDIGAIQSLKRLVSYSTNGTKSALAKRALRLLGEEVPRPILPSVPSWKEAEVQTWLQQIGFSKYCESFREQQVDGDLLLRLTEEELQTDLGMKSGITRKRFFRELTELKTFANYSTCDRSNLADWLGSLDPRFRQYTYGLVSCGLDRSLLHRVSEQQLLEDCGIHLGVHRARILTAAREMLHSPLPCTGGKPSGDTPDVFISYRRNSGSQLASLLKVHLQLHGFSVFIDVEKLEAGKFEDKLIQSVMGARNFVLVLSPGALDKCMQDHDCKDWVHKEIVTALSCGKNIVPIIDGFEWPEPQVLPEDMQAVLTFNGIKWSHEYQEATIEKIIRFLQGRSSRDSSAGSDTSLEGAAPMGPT

[15] = compounds altering circadian rhythm period length – cell-based, LOPAC library, luminescence reporter (AID 2774; call rule not given here;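 note: values are relative to mean of DMSO wells on each plate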); details: circadian reporter cells, at 7 µM, actives lie on both sides
[16] = measured here: combination with BGB IC40, at 0.05 µM
[17] = measured here: combination with cisplatin, at 0.5 µM
[18] = measured here: combination with cisplatin, at 5 µM
[19] = measured here: combination with BGB at IC20, at 0.5 µM
[20] = measured here: combination with cisplatin at IC20, at 0.5 µM
[21] = measured here: combo with BGB at IC20, at 0.5 µM
[22] = measured here: combo with cisplatin at IC20, at 0.5 µM
[23] = measured here: inhibition with BGB combination, at 0.05 µM
[24] = measured here: inhibition with cisplatin combination, at 0.05 µM
[25] = BGB combination, concentration series, at 5 µM
[26] = cisplatin combination, concentration series, at 5 µM
[27] = measured here: combo with BGB IC20
[28] = measured here: combo with cisplatin IC20

With CCOc1cc2ncc(C#N)c(Nc3ccc(F)c(Cl)c3)c2cc1NC(=O)/C=C/CN(C)C the SSMD [1] was 3.17, the cell count [1] was 7120 and the plate-normalised HSF1 focus index [1] was 1.19 (inactive).

With CCN(CC)CCn1c(=O)c(Cc2ccc(OC)cc2)nc2ccccc21 the inhibition [2] was 0% (inactive), the fluorescence ratio (interference) [3] was 1 (inactive) and the outcome [4] was “inactive”. For the same compound, the z-score [5] was -0.075 (inactive).

In the case of c1cc(-c2cnn3cc(-c4ccc(OCCN5CCCCC5)cc4)cnc23)ccn1, the parasite load remaining [6] is reported as 40.1% (inactive) and the viability [6] is reported as 103%.

For Nc1ccccc1NC(=O)c1ccc(CNC(=O)OCc2cccnc2)cc1, the SSMD [1] was 2.19, the cell count [1] was 6960 and the plate-normalised HSF1 focus index [1] was 1.11 (inactive). For the same compound, the inhibition ([7]; at 0.5 µM) was 61% (inactive) and 41.3% (inactive), the inhibition [7, 16] was -9.37% and -18.3% and the inhibition [7, 17] was 79.3% and 71.8%. For the same compound, the inhibition [7, 18] was 96.9% and 96.1%, the inhibition ([8]; at 0.5 µM) was 0.19% (inactive) and -6.59% (inactive) and the inhibition [8, 19] was -0.645% and -36.5%. For the same compound, the inhibition [8, 20] was 30.1% and 43.8%, the inhibition ([9]; at 0.5 µM) was 42.6% (inactive) and 20.9% (inactive) and the inhibition [9, 21] was 34.7% and 26.6%. The inhibition [9, 22] was 87.6% and 25.8%, the inhibition ([10]; at 0.5 µM) was 18.2% (inactive) and 10.7% (inactive) and the inhibition [10, 23] was 0.005% and -12.1%. For the same compound, the inhibition [10, 24] was -11.8% and 3.27%, the inhibition ([11]; at 0.5 µM) was 39.2% (inactive) and 22.4% (inactive) and the inhibition [11, 17] was 66.8% and 38.1%. The inhibition [11, 18] was 99.8% and 92.3%, the inhibition [12, 25] was 98.1% and 86.1% and the inhibition ([12]; at 0.5 µM) was 28.5% (inactive) and 10.5% (inactive). For the same compound, the inhibition [12, 26] was 104% and 98.8%, the inhibition [13] was 5.28% (inactive) and 8.78% (inactive) and the inhibition [13, 27] was 3.25% and 5.25%. For the same compound, the inhibition [13, 28] was 2.55% and 12.8%.

For c1nc2nc(Nc3ccc(N4CCOCC4)cc3)nc(NC3CCCCC3)c2[nH]1, the parasite load remaining [6] was 59.2% (inactive) and the viability [6] was 68.1%.

For C/C(=C\C(=O)Nc1ccccc1C(=O)O)c1ccc2ccccc2c1, the SSMD [1] was 2.21 and 1.02, the cell count [1] was 7410 and 6940 and the plate-normalised HSF1 focus index [1] was 1.08 (inactive) and 1.06 (inactive). For the same compound, the inhibition ([7]; at 0.5 µM) was -15% (inactive) and -22.4% (inactive), the inhibition [7, 16] was -9.05% and -43.4% and the inhibition [7, 17] was -18.5% and -27.8%. The inhibition [7, 18] was -22.6% and -72.2%, the inhibition ([8]; at 0.5 µM) was -36.1% (inactive) and -95.9% (inactive) and the inhibition [8, 19] was -28.4% and -70.2%. The inhibition [8, 20] was -47.6% and -160%, the inhibition ([9]; at 0.5 µM) was -6.95% (inactive) and -18.5% (inactive) and the inhibition [9, 21] was -7.43% and -31.2%. For the same compound, the inhibition [9, 22] was -10.4% and -19.6%, the inhibition ([10]; at 0.5 µM) was 9.98% (inactive) and -21.6% (inactive) and the inhibition [10, 23] was 3.22% and -36.6%. The inhibition [10, 24] was -9.11% and -30.4%, the inhibition ([11]; at 0.5 µM) was -3.77% (inactive) and -16.3% (inactive) and the inhibition [11, 17] was 1.51% and -14.7%. The inhibition [11, 18] was 6.83% and -4.92%, the inhibition [12, 25] was -7.61% and -2.79% and the inhibition ([12]; at 0.5 µM) was -8.12% (inactive) and -20.7% (inactive). The inhibition [12, 26] was 1.63% and -4.56%, the inhibition [13] was -12.6% (inactive) and 0.11% (inactive) and the inhibition [13, 27] was -9.38% and 5.29%. The inhibition [13, 28] was -22.2% and -3.59%.

In the case of CC(O)C1C(=O)N2C(C(=O)O)=C(SC3CNC(C(=O)N(C)C)C3)C(C)C12 (stereo not given), the z-score [5] is reported as 0.545 (inactive).

With Nc1nc2[nH]cc(CCc3ccc(C(=O)N[C@@H](CCC(=O)O)C(=O)O)cc3)c2c(=O)[nH]1 the SSMD [1] was -2.05, the cell count [1] was 7280 and the plate-normalised HSF1 focus index [1] was 0.87 (inactive). The remaining NAD [14] was 10 nM (inactive).

In the case of N#CC[C@H](C1CCCC1)n1cc(-c2ncnc3[nH]ccc23)cn1, the SSMD [1] is reported as 3.63, the cell count [1] is reported as 7430 and the plate-normalised HSF1 focus index [1] is reported as 1.23 (inactive).

In the case of CC1(C)C(=O)N(CCN2CCC(C(=O)c3ccc(F)cc3)CC2)c2ccccc21, the period change [15] is reported as 0.085 h (inactive), the inhibition [2] is reported as -1% (inactive) and the fluorescence ratio (interference) [3] is reported as 1 (inactive). The outcome [4] was “inactive” and the z-score [5] was -1.21 (inactive).

In the case of CC(C)OC(=O)[C@H](C)N[P@](=O)(OC[C@H]1O[C@@H](n2ccc(=O)[nH]c2=O)[C@](C)(F)[C@@H]1O)Oc1ccccc1, the inhibition ([7]; at 0.5 µM) is reported as -18.8% (inactive), the inhibition [7, 16] is reported as -16% and the inhibition [7, 17] is reported as -13.4%. The inhibition [7, 18] was -6.21%, the inhibition ([8]; at 0.5 µM) was -13.4% (inactive) and the inhibition [8, 19] was 11.7%. The inhibition [8, 20] was -20.8%, the inhibition ([9]; at 0.5 µM) was -3.62% (inactive) and the inhibition [9, 21] was -1.34%. The inhibition [9, 22] was -5.16%, the inhibition ([10]; at 0.5 µM) was 0.46% (inactive) and the inhibition [10, 23] was -14.4%. For the same compound, the inhibition [10, 24] was -6.56%, the inhibition ([11]; at 0.5 µM) was -20% (inactive) and the inhibition [11, 17] was -25%. The inhibition [11, 18] was -21.1%, the inhibition [12, 25] was 0.431% and the inhibition ([12]; at 0.5 µM) was -0.57% (inactive). The inhibition [12, 26] was 20%, the inhibition [13] was 4.95% (inactive) and the inhibition [13, 27] was 12%. The inhibition [13, 28] was 8.21%.

For NC(N)=Nc1nc(CSCCC(N)=NS(N)(=O)=O)cs1, the inhibition [2] was -3% (inactive), the fluorescence ratio (interference) [3] was 1 (inactive) and the outcome [4] was “inactive”. The z-score [5] was 1.1 (inactive) and 1.27 (inactive).

Reference: PubChem BioAssay
